# HEK cytotox: kills HEK 293 cells. HEK 293 viability, ATP luminescence (CellTiter-Glo), 48-72 h. Potency, µM (doses to about 115 µM), without a hit: top-dose activity change, negative = cytotoxicity, actives largely listed as inhibitors. 94,000 tested, 6.6% active; also: potency is read from the fitted curve at half-maximal effect; nearly all actives have a fitted effect of over 60% in size
#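 HEK 293 seeded at 250 cells/well receive compound via pintool. After 48 or 72 hr at 37 degree Celsius, 5% CO2 and 95% humidity, CellTiter-Glo is dispensed and luminescence read following 10 min at room temperature.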
# Luciferase inh: blocks purified firefly luciferase enzyme activity | purified P. pyralis luciferase, luminescence, biochemical | Potency, µM (top dose mostly 115 µM), hits mostly inhibitors | 76,000 tested, 2.5% active | AID 1347043; also: potency is read from the fitted curve at half-maximal effect; nearly all actives have a fitted effect of over 65% in size
# Target sequence (P08659 whole entry, looked up): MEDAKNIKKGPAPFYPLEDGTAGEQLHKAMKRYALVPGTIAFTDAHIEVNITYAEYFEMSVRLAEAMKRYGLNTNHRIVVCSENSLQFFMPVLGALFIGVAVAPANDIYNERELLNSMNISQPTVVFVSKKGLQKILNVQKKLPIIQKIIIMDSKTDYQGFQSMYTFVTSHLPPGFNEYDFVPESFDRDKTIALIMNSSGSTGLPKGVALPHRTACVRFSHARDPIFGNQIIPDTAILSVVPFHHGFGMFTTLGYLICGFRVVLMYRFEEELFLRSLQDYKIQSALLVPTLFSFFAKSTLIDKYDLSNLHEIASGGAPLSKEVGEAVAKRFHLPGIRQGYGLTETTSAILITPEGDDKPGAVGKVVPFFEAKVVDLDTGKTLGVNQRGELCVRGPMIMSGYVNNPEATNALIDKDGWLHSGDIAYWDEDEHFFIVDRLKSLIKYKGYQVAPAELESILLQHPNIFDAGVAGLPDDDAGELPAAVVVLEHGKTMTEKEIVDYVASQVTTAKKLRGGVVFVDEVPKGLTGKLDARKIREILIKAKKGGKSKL
#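 FLuc 10nM, D-luciferin 10uM, ATP 10uM, Mg acetate 10mM, Tris acetate pH 7.5, Tween/BSA; cpd qHTS; enzyme added last; CCD luminescence.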
# IP6K1 inh: inhibitors of human IP6K1. IP6K1 kinase, ADP-Glo luminescence, 2 h; hits give low values. activity change, % (series mostly up to about 58 µM). 140,000 tested, 0.81% active; in the data active = activity change below about -25%
#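 ADP-Glo luminescence measures ADP made by human IP6K1 during a 2 h RT reaction with ATP/IP6 (mix at 1.3 mM/130 uM); top library doses 57.5 and 19.1 uM final.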
# HEK293 viab: counter-screen for SNCA expression inhibitors: cell viability. HEK-293-SNCA-luc viability, GF-AFC fluorescence, 24 h. 150,000 tested, 0.12% active. Potency, µM (series often up to 57.1 µM), for the others: at the highest dose activity change, negative = cytotoxicity, usual class: cytotoxic. AID 1671193;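 also: potency is read from the fitted curve at half-maximal effect; 0% = DMSO-treated cells and -100% = medium-only wells without cells; nearly all actives have a fitted effect of over 30% in size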
#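 Cytotoxicity counterscreen: after 24 h compound treatment of genome-edited SNCA-luciferase HEK-293 cells, live-cell protease substrate GF-AFC read by fluorescence after 30 min; activity scaled between DMSO (0%) and medium-only (-100%), curves Hill-fitted.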
# 3T3 cytotox: NIH 3T3 cell cytotoxicity | NIH 3T3 viability, CellTiter-Glo ATP luminescence, 48-72 h | Potency, µM (highest dose often 96.7 µM), inactives show top-dose activity change, negative = cytotoxicity, most hits filed as inhibitors | 94,000 tested, 4.3% active; also: potency is read from the fitted curve at half-maximal effect; nearly all actives have a fitted effect of over 55% in size
#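 Luminescent ATP readout (CellTiter-Glo, 10 min RT) after 48 or 72 hr compound exposure of NIH 3T3 cells seeded at 400 cells/well in 1536-well format; quantitative HTS.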
# SNCA expr inh: inhibitors of alpha-synuclein (SNCA) gene expression. Potency, µM (titrated, usually from 57.2 µM), without a hit: at the top dose activity change, negative = inhibition, most hits filed as inhibitors. HEK-293 SNCA-luciferase knock-in, luminescence, 24 h. 140,000 tested, 0.17% active. AID 1671194;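 also: potency is read from the fitted curve at half-maximal effect; plate controls were DMSO cells for no effect and cell-free wells for full effect; nearly all actives have a fitted effect of over 45% in size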
# Active calls of the source: *; i = inactive; u = inconclusive; x = no result given; [ ] = dose if it differs, or a comment. Sampled rows, rich in hits. Any-hit rate of the full collection: about 7.3%. Unless noted, calls follow the shape of the dose curve; as a rule, active = well fitted curve in the direction sought with a large enough effect; inconclusive = small, poorly fitted or top-dose-only effect, or another doubt; inactive = no such curve, though single readings can be large; an effect the other way counts as inactive or inconclusive. Unless noted, % is scaled to controls: 0 for no effect and ±100 for the full control effect.
SMILES,HEK cytotox,Luciferase inh,IP6K1 inh,HEK293 viab,3T3 cytotox,SNCA expr inh
CSc1ccc(-c2noc(-c3ncn4c3COC(c3ccc(F)cc3)C4)n2)cc1 (configuration not stated),31.6µM*,i,-4.2,1.4%,25.1µM*,4.3%
COC(=O)c1cn([C@H]2CO[C@H]3[C@@H]2OC[C@H]3OC(=O)Nc2ccc(C(C)(C)C)cc2)nn1,-9.0%[172 µM],i,-8.7,0.1%[87.6 µM],-0.8%[174 µM],50.6%[87.6 µM]
CCOC(=O)C1CCCN(C(=O)C2CCc3nnc(C4CC4)n32)C1 (configuration not stated),u,x,23.8,-0.2%[12.5 µM],25.1µM*,-21.7%
COc1ccc(CN2Cc3cc(NC(=O)c4ccccc4)ccc3OC(C)C2=O)cc1 (configuration not stated),u,i,-9.4,-10.9%,-28.2%,48.1%
O=C(N[C@H]1CCN2C(=O)c3cc(/C=C/c4ccccc4)ccc3NC(=O)[C@H]12)c1cnccn1,u,u,1.4,-12.4%[87.6 µM],-28.7%[174 µM],12.9%[87.6 µM]
COc1ccc(CN2Cc3cc(NC(=O)c4ccc5c(c4)OCO5)ccc3OC(C)C2=O)cc1 (configuration not stated),22.4µM*,i,-4.1,-24.1%,u,-17.4%
Cc1ccc(C(=O)NC2CCCN(c3cc(-c4ccc(F)cc4)[nH]n3)C2)cc1 (configuration not stated),u,i,12.8,-7.5%,u,104.4%
Cc1ccc(C(=O)N2CCC(C(=O)N3CCCC3c3nc4ccncc4[nH]3)CC2)cc1 (configuration not stated),-10.7%,x,24.8,15.9%,-15.8%,-17.9%
CN(C)C[C@@H]1CN(S(C)(=O)=O)C[C@H]1NC(=O)c1c(F)cccc1Cl,i,39.8µM*,9.9,13.1%,1.0%,216.9%
O=C(NCC(F)(F)F)c1cc(-c2cccc(C(F)(F)F)c2)c2cccn2n1,35.5µM*,x,2.7,-4.1%,u,-25.4%
Cc1ccc(-c2cccc(CN3CCCC3C(=O)NCC(F)F)c2)cc1Cl (configuration not stated),39.8µM*,x,-1.8,x,u,x
CCc1cccc2c(C(CC(=O)N3CCCC3)c3cccc([N+](=O)[O-])c3)c[nH]c12 (configuration not stated),u,i,-3.7,-2.8%,28.2µM*,-4.2%
Cc1cccc(-c2noc([C@@H]3Cc4nc[nH]c4CN3C(=O)Nc3cccc(F)c3)n2)c1,70.8µM*,63.1µM*,-0.3,u,35.5µM*,-26.1%[87.6 µM]
CCN(CC)C(=O)C[C@@H]1c2nc(NC(=O)C3CCC3)sc2C[C@@H]2[C@](C)(CO)[C@H](O)CC[C@]21C,-24.4%,i,-6.3,-19.7%,u,13.9%
CCOC(=O)[C@@H]1CN(C(=O)C(CC)CC)[C@H]2c3cccc(C)c3O[C@@H]12,-35.0%,x,11.1,x,u,x
Cc1noc2c(NC3CCN(C)CC3)cc(-c3ccccc3)nc12,100µM*,i,-0.7,-1.6%[87.6 µM],u,12.9%[87.6 µM]
CSc1ccc(CCNC(=O)c2ccc3c(c2)nc2n3CCCCC2)cc1,x,x,2.5,9.4%,x,83.6%
O=C(NC1CCCN(c2cc(-c3ccccc3)[nH]n2)C1)c1ccc2nc[nH]c2c1 (configuration not stated),-12.1%,31.6µM*,0.0,-4.5%,-5.9%,34.9%
CC(C)c1nc2c(c(-c3ccc(Cl)cc3)n1)CCN(Cc1ccc(C#N)cc1)CC2,39.8µM*,x,-5.6,-27.7%,u,-19.1%
CCS(=O)(=O)N1CCC2(CC1)c1[nH]c3ccccc3c1CCN2C,u,i,-3.7,-5.2%[12.5 µM],-31.9%,0.5%
CCn1nc(C)c(-c2cc(C(=O)NCCc3noc(-c4ccccc4)n3)no2)c1C,50.1µM*,u,8.9,-24.0%[12.5 µM],u,17.2%
CC(C)c1nc2c(c(-c3ccc(O)cc3)n1)CN(Cc1cccc3ccccc13)CC2,u,i,-7.3,-2.0%,u,-20.6%
O=C(CCc1conc1-c1ccccc1)NCc1ccccc1F,-3.3%,i,1.6,15.8%,-1.5%,52.1%
CC(=O)c1ccc(NC(=O)N[C@H]2CO[C@H]3[C@@H]2OC[C@@H]3Nc2nccc(C(C)(C)C)n2)cc1,-11.6%,i,-8.5,7.6%,-17.5%,-13.9%
N#Cc1cccc(NC(=O)N2Cc3[nH]cnc3C[C@H]2c2nc(-c3ccc(Cl)cc3)no2)c1,u,i,3.6,-25.1%,79.4µM*,-22.3%
SMILES,HEK cytotox,Luciferase inh,IP6K1 inh,HEK293 viab,3T3 cytotox,SNCA expr inh
O=C(c1ccoc1)N1CCN(c2cc(-c3cccs3)[nH]n2)CC1,1.4%,i,1.7,6.8%,-9.7%,13.2%
CC(=O)N1CCC(N2CC[C@@H](CO)N(C)c3nc(C)ccc3C2)CC1,79.4µM*,i,-6.6,1.8%[87.6 µM],44.7µM*,3.4%[87.6 µM]
COc1ccc(F)cc1-c1ccc(CN2CCCCC2C(=O)NC2CCC2)cc1 (configuration not stated),35.5µM*,x,6.4,x,u,x
CCc1noc(-c2nc(Cc3ccccc3C)no2)n1,-26.4%,i,5.1,2.8%,-18.3%,18.8%
O=C(c1ccccc1F)N1CCN(c2nccc(Nc3ccccc3F)n2)CC1,35.5µM*,x,7.9,-1.9%,u,34.6%
O=C(c1ccccn1)N1CCC2(CC1)CC(c1cccc(C(F)(F)F)c1)=NO2,u,x,-3.2,x,-27.9%,x
O=C(CSc1oc(-c2ccco2)nc1S(=O)(=O)c1ccc(Br)cc1)c1ccccc1,x,x,-28.4*,4.1%,x,1.5%
O=C(c1ccncc1)N1CC(Oc2ccc(-c3noc(-c4ccccc4)n3)cc2)C1,u,u,-4.3,0.0%,-9.3%,76.3%
O=C1NC2(CCCN(CC3CC3)C2)Oc2ccccc21 (configuration not stated),-15.3%[172 µM],i,22.9,3.2%[87.6 µM],-19.5%[138 µM],12.4%[87.6 µM]
COc1ccc(CN2CCC3(C2)C(=O)N(C)c2ccccc23)cc1 (configuration not stated),u,i,8.0,-11.3%[87.6 µM],u,-24.7%[87.6 µM]
O=C1OC[C@@H]2CCN(Cc3ccccc3Cl)Cc3ccc(F)cc3N12,70.8µM*,i,-16.2,-9.9%[87.6 µM],-24.1%[174 µM],u
CC(C)C(=O)N1CCC2(CC1)OC(=O)N(Cc1ncccn1)C2(C)c1ccccc1 (configuration not stated),0.4%[172 µM],i,-5.1,2.4%[87.6 µM],89.1µM*,-3.0%[87.6 µM]
O=C(NCc1ccc(Cl)cc1)C1CCCN(c2ccnc3ccnn23)C1 (configuration not stated),50.1µM*,x,18.9,-16.3%,u,-3.5%
CC(=O)Nc1cccc(-c2cc3c(ccn3C)c(C(=O)NCc3c(C)cc(C)[nH]c3=O)n2)c1,u,i,-11.0,-12.6%,-24.8%,13.9%
O=C(NCc1cccnc1N1CCOCC1)c1n[nH]c2c1CCCC2,11.2%,i,5.3,-6.2%,i,7.3%
